Here are results for 18 molecules from PubChem BioAssay (NCATS).

Inconclusive results are not listed. A number with no mark means an inactive call. Active and inactive are the calls of the source. Calls follow the shape of the dose curve; as a rule, active = well fitted curve in the direction sought with a large enough effect in the repeat runs; inconclusive = weak or mixed curves; inactive = no such curve, though single readings can be large; an effect the other way counts as inactive or inconclusive.
% is scaled to controls: 0 for no effect and ±100 for the full control effect; potency is read from the fitted curve at half-maximal effect.
Also: nearly all actives have a fitted effect of over 55% in size.

Cytochrome P450 2C9 (Homo sapiens), sequence (P11712 whole entry, looked up): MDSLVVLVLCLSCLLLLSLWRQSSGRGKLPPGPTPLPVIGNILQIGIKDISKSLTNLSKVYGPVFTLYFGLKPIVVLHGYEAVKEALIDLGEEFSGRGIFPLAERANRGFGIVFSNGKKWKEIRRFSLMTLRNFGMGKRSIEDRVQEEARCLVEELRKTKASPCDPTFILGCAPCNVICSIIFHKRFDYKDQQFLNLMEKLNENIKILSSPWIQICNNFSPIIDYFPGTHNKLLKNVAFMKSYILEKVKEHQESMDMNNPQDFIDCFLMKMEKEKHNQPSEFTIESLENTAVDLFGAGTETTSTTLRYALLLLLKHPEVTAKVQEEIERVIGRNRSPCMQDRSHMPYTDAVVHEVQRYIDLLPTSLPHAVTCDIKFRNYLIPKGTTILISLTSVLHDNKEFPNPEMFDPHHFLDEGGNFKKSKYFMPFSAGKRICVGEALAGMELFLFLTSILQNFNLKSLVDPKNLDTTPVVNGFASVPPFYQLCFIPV

The target in one assay is Cytochrome P450 2D6 (Homo sapiens) (UniProt P10635). The assay can be described thus: Cytochrome P450 family 2 subfamily D member 6 (CYP2D6) small molecule antagonists: luciferase biochemical (cell-free) qHTS assay (AID 1645840). The note with it: P450-Glo CYP2D6 enzyme, luciferin luminescence, 1 h; series mostly up to 57.4 µM; activity change, negative = inhibition: at the top concentration. The essentials: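 P450-Glo CYP2D6 system: proluciferin substrate converted by enzyme to luciferin, read by luminescence proportional to activity. Enzyme-substrate mix with compound 10 min at room temperature, then NADPH regeneration 1 h before detection reagent.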
Cytochrome P450 2D6 (Homo sapiens), sequence (P10635 whole entry, looked up): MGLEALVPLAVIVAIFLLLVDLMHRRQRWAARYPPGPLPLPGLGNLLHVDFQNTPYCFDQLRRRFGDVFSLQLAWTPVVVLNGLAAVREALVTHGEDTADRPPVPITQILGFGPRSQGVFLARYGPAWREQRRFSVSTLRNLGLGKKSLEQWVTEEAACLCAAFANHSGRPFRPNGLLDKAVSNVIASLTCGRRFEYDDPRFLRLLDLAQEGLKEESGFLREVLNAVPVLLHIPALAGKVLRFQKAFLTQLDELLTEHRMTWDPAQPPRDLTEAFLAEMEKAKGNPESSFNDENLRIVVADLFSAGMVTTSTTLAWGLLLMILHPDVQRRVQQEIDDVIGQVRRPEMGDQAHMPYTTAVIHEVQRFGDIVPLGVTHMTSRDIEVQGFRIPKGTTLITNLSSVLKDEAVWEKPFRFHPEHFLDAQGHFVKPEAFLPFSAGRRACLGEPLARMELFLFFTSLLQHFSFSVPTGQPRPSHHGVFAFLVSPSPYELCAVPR
In the case of `COc1ccc(Nc2cc(-c3cnc(N)nc3)nc(N3CCOCC3)n2)cn1`, the “activity change, negative = inhibition” value was -2.9%.

Turning to `CC(O)(C#Cc1ccc2c(c1)N(c1nc(N)ncc1Cl)CC2)c1nccs1` (centres undefined), the Potency is 9.52 µM (active).

In the case of `COc1cc(C)c(C=CC(C)=CC=CC(C)=CC(=O)O)c(C)c1C`, the “activity change, negative = inhibition” value is -7.24%.

Turning to `CCc1c(O)cc(O)c(C(=O)c2ccc(OCCN3CCOCC3)c(OC)c2)c1CC(=O)N(CCOC)CCOC`, the “activity change, negative = inhibition” value is 1.41%.

Consider `CCOC(=O)N1CCN([N+]([O-])=NOc2ccc([N+](=O)[O-])cc2C#N)CC1`, for which the “activity change, negative = inhibition” value is -20.6%.

With `FC(F)c1nc2ccccc2n1-c1nc(N2CCOCC2)nc(N2CCOCC2)n1`, the “activity change, negative = inhibition” value is 8.31%.

For the molecule `C#Cc1cccc(Nc2ncnc3cc(OCCOC)c(OCCO)cc23)c1`, the Potency was 8.49 µM (active).

`CN(C)CC(=O)N1CCC(c2ccc(NC(=O)c3ncc(C#N)[nH]3)c(C3=CCCCC3)c2)CC1`: the “activity change, negative = inhibition” value is -13.1%.

In the case of `Cc1noc(-c2ccc(CSCCC(=O)O)cc2)c1NC(=O)OC(C)c1ccccc1Cl` (centres undefined), the “activity change, negative = inhibition” value was -8.42%.

With `Cn1cnc2c(F)c(Nc3ccc(Br)cc3F)c(C(=O)NOCCO)cc21`, the “activity change, negative = inhibition” value is -22.5%.

Take `CS(=O)(=O)N1CCc2c(-c3cnc(N)nc3)nc(N3CCOCC3)nc21`: the “activity change, negative = inhibition” value is 6.75%.

Consider `CCCCCCCCCCCCCCCC(=O)OC[C@@H](NC(=O)C(Cl)Cl)[C@H](O)c1ccc([N+](=O)[O-])cc1`, for which the “activity change, negative = inhibition” value is 4.8%.

In the case of `CN1CCc2c(c3ccccc3n2Cc2ccc(C(=O)NO)cc2)C1`, the Potency was 7.56 µM (active).

`O=C(Nc1cc2cc[nH]c2cn1)c1ccccc1`: the Potency was 13.5 µM (active).

Consider `CC(C)(N)c1ccc(-c2nc3ccccc3nc2-c2ccccc2)cc1`, for which the Potency is 15.1 µM (active).

The target of a further assay is Cytochrome P450 2C9 (Homo sapiens) (UniProt P11712). Briefly: Cytochrome P450 family 2 subfamily C member 9 (CYP2C9) small molecule antagonists: luciferase biochemical (cell-free) qHTS assay (AID 1645842). The conditions noted are these: P450-Glo CYP2C9 enzyme assay, luciferin luminescence; series mostly up to 57.4 µM; activity change, negative = inhibition: at the top concentration. Summed up:
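P450-Glo CYP2C9 system: proluciferin substrate with enzyme in mix containing 0.4% BSA, 10 min at room temperature, then NADPH regeneration solution added and incubated 1 h at 37C. Detection reagent stopped reaction; luminescence read after 20 min as RLU.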
For the molecule `COc1ccc(Nc2cc(-c3cnc(N)nc3)nc(N3CCOCC3)n2)cn1`, the Potency is 8.49 µM (active).

As for `c1cncc(CN2CCC(n3ncc4c(N5CCOCC5)nc(-c5ccc6[nH]ccc6c5)nc43)CC2)c1`, the Potency was 1.9 µM (active).

On to `CC(O)(C#Cc1ccc2c(c1)N(c1nc(N)ncc1Cl)CC2)c1nccs1` (centres undefined), for which the Potency was 1.07 µM (active).

Regarding `COc1cc(C)c(C=CC(C)=CC=CC(C)=CC(=O)O)c(C)c1C`, the Potency was 23.9 µM (active).

For `Oc1ccc([C@@H]2Oc3ccc(O)cc3[C@@H]3CCC[C@@H]32)cc1`, the “activity change, negative = inhibition” value is -25.8%.

As for `FC(F)c1nc2ccccc2n1-c1nc(N2CCOCC2)nc(N2CCOCC2)n1`, the Potency is 1.69 µM (active).

`CN(C)CC(=O)N1CCC(c2ccc(NC(=O)c3ncc(C#N)[nH]3)c(C3=CCCCC3)c2)CC1`: the “activity change, negative = inhibition” value is -19%.

On to `Cc1noc(-c2ccc(CSCCC(=O)O)cc2)c1NC(=O)OC(C)c1ccccc1Cl` (centres undefined), for which the Potency is 12 µM (active).

`Cn1cnc2c(F)c(Nc3ccc(Br)cc3F)c(C(=O)NOCCO)cc21`: the Potency is 9.52 µM (active).

Regarding `CCCCCCCCCCCCCCCC(=O)OC[C@@H](NC(=O)C(Cl)Cl)[C@H](O)c1ccc([N+](=O)[O-])cc1`, the Potency was 3.01 µM (active).

Turning to `CN1CCc2c(c3ccccc3n2Cc2ccc(C(=O)NO)cc2)C1`, the “activity change, negative = inhibition” value was -16.2%.

With `O=C(Nc1cc2cc[nH]c2cn1)c1ccccc1`, the Potency is 4.77 µM (active).

On to `CC(C)(N)c1ccc(-c2nc3ccccc3nc2-c2ccccc2)cc1`, for which the Potency is 13.5 µM (active).

For the molecule `CC(C)n1cnc2c(NCCc3ccc(O)cc3)nc(-c3csc4ccccc34)nc21`, the Potency is 2.68 µM (active).
